In all, about 2,200 compounds went through this assay and about 480 (22%) were called active. A selection follows. Measured potencies and affinities stand elsewhere. Unmarked numbers belong to inactive results. No rule for the calls is given here.
Assay: S. Typhimurium GFP fluorescence dose response in modified counterscreen for PhoP regulon inhibitor project (AID 1981);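 also: 0% = induced DMSO wells and 100% = uninduced wells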
Conditions: 4 h; series mostly up to 150 µM; inhibition: at the top concentration

| Compound | inhibition |
| --- | --- |
| c1ccc2cc(CSCc3nc4ccccc4[nH]3)ccc2c1 | 13.8% |
| Cc1ccc(NC(=O)COC(=O)C2(c3ccc(Cl)cc3)CCCC2)cc1 | -16.8% |
| O=C(CSc1nnc(-c2cccnc2)o1)OC1CCCCC1 | -25.1% |
| COc1cccc(NS(=O)(=O)c2c(C)cc(C)cc2C)c1 | 7.36% |
| c1ccc2c(C3=NNC(=NC4CC4)SC3)c[nH]c2c1 | -24.9% |
| COc1ccc(NC(=O)CSc2nc(C)cs2)cc1OC | -5.4% |
| c1ccn2c(CNc3ncnc4sccc34)nnc2c1 | -17.6% |
| CCCCOC(=O)CCNc1n[nH]c(=O)[nH]c1=O | 0.14% |
| O=C(Nc1ccc(NC(=O)C23CC4CC(CC(C4)C2)C3)cn1)c1ccco1 | -13.3% |
| COC(=O)CCC(=O)Nc1ccc(OC)cc1 | 0.92% |
| CC(=O)N/N=C/c1ccc(OCCOc2ccc(Br)cc2)cc1 | -23.2% |
| O=C1CCCc2c1cc(C(=O)NCc1ccco1)c(=O)n2-c1ccc(Cl)cc1 | -3.88% |
| COc1ccc(OC)c(C2=Nn3c(nnc3-c3cc(OC)c(OC)c(OC)c3)SC2)c1 | -4.61% |
| O=C(Cc1ccc(Cl)cc1)NNS(=O)(=O)c1ccc([N+](=O)[O-])cc1 | -10.4% |
| N[C@H](CSCc1ccccc1)C(=O)Nc1ccc([N+](=O)[O-])cc1 | 5.75% |
| Cc1ccc(CSCc2nc3ccccc3[nH]2)cc1 | 8.08% |
| CN1CCCC(OC(=O)CCCC(=O)OC2CCCN(C)C2)C1 (stereo not given) | 2.83% |
| O=C(c1ccc(Oc2ccccc2)cc1)c1nc2c(n1O)CCCC2 | 23.6% |
| CC1CC(C)CN(CCCSc2ccccc2)C1 (stereo not given) | -12% |
| CC(Nc1ccc(Br)cn1)c1cc(Cl)ccc1O (stereo not given) | 15.7% |
| O=C(CN1CCN(c2ccccn2)CC1)Nc1ccc(Oc2ccccc2)cc1 | 0.24% |
| Cc1nn2c(=O)cc(CSc3nc4ccccc4[nH]3)nc2s1 | 5.25% |
| CC(=Nc1c(C)n(C)n(-c2ccccc2)c1=O)c1c(O)n(Cc2ccccc2)c(=O)[nH]c1=O | -0.46% |
| Cc1cc2nn(-c3ccccc3)nc2cc1NC(=O)c1cccs1 | -22.9% |

| Compound | inhibition |
| --- | --- |
| NNC(=O)CNC(c1ccccc1)c1cc(Br)ccc1NC(=O)c1ccc(Br)cc1 (stereo not given) | 19% |
| O=C(/C=C/c1ccco1)N/C(=C\c1ccccc1)C(=O)NCCc1nc2ccccc2[nH]1 | -0.03% |
| O=C(O)CCc1nn2c3ccccc3n(CCN3CCCCC3)c2nc1=O | 4% |
| O=C(NCc1cccs1)[C@@H]1CSC2c3ccccc3C(=O)N21 (stereo not given in full) | 2.31% |
| CC(C(=O)NC1CCCc2ccccc21)N1CCN(Cc2ccc3c(c2)OCO3)CC1 (stereo not given) | -1.02% |
| Cc1ccc(NC2CC(=O)N(Cc3ccccc3)C2=O)cc1 (stereo not given) | -19.2% |
| NC(=O)C1(NC(=O)[C@@H]2CC3(CC(c4cccc(NC(=O)[C@@H]5CCC(=O)N5)c4)=NO3)CN2C(=O)Cc2ccc(Cl)cc2)CC1 (stereo not given in full) | -10.6% |
| Cc1ccc(C=Nc2ccccc2C(N)=O)s1 | -22% |
| CC(=O)Nc1ccc(-c2nnc(SCc3c(C)cc(C)cc3C)n2C)cc1 | 8.18% |
| O=C(NCc1cccs1)c1cccc(Nc2nc3ccc(Br)cc3[nH]2)c1 | 5.95% |
| Nc1c(C(=O)NCCc2ccc(Cl)cc2)sc2ccc(S(=O)(=O)N3CCCCC3)cc12 | 2% |
| CCCCCCCCNc1ncnc2ccccc12 | 21.5% |
| Clc1ccc(OCCn2ccnc2)c(Br)c1 | 4.2% |
| Cc1ccc(N2C(=O)CC(Nc3ccccc3)C2=O)cc1 (stereo not given) | -5.83% |
| COC(=O)c1sccc1N/N=C(\C)c1ccc(F)c(Cl)c1 | 4.52% |
| CCN(CC(=O)N1CCN(Cc2ccccc2)CC1)S(=O)(=O)c1ccc(F)cc1 | -7.07% |
| O=C(Nn1c(O)c(C=C2N=c3ccccc3=N2)sc1=S)c1ccc(Cl)cc1 | -10.5% |
| C=CCn1c(SCC(=O)Nc2nnc(CC)s2)nnc1-c1cccnc1 | -22.6% |
| CN(c1ccccc1)S(=O)(=O)c1ccc(C(=O)Nc2nnc(-c3ccc(F)cc3)o2)cc1 | -10.1% |
| Cc1ccc(C)c(NC(=O)C(Sc2nnc(-c3cccs3)o2)c2ccccc2)c1 (stereo not given) | 3.64% |
| Cc1cc(-c2c(C)n([O-])c(C)c(C)[n+]2=O)ccc1F | -12.9% |
| COc1cc(C(=O)NC(=S)Nc2ccc3oc(=O)ccc3c2)cc(OC)c1OC | -16.2% |
| CC1(C)CC(=O)C2=C(C1)OC1=C(C(=O)CC(C)(C)C1)C2c1ccc(O)cc1O | 17.2% |
| Cc1cc(Nc2ccccc2F)n2ncnc2n1 | -1.64% |

| Compound | inhibition |
| --- | --- |
| C/C(=N\N=C(/N)SC1CC(=O)N(c2cccc(Cl)c2)C1=O)c1cccs1 (stereo not given) | 6.99% |
| CCCCCCNCc1cccc(Br)c1 | -5.86% |
| Cc1ccccc1NC(=O)Nc1cccs1 | 0.01% |
| O=C(c1cc(-c2cccs2)nc2ccccc12)N1CCN(c2ccccc2O)CC1 | 39.2% |
| CCC1=NNc2cccc3c(OC)ccc1c23 | -16.9% |
| O=C1Nc2ccccc2C12OCC1(CO2)COC2(OC1)C(=O)Nc1ccccc12 (stereo not given) | 35% |
| Cc1ccc2nc(SCC(=O)NCc3ccco3)[nH]c2c1 | -4.71% |
| Cc1ccc(C(C)C)c(OCC(=O)N2CCN(Cc3nc4cc([N+](=O)[O-])ccc4n3C)CC2)c1 | 1.95% |
| Cc1cc(C)cc(-n2nc(C)cc2N)c1 | -5.73% |
| CCCN1C(=O)SC(CC(=O)Nc2ccc(Br)cc2)C1=O (stereo not given) | 4.65% |
| Cn1c(NCc2cccs2)nc2ccccc21 | -15.4% |
| CC(C)[C@@H]1CC[C@@H](C)C[C@H]1OC(=O)C[n+]1cc(-c2ccc(Cl)cc2)n2c1CCCCC2 | 7.76% |
| CC1CCC(C(C)C)C(OC(=O)Cn2c(-c3ccc(Cl)cc3)[n+](C)c3ccccc32)C1 (stereo not given) | 24.2% |
| NC[C@@]12CCCC1C1CCC2C1 (stereo not given in full) | -33.1% |
| CN(C)S(=O)(=O)Oc1ccsc1C(=O)Nc1ccccc1Cl | -4.31% |
| COC(=O)c1cccc(NC(=O)CCCOc2ccccc2)c1 | -9.35% |
| O=C(CSC1CC(=O)N(CCc2ccccc2)C1=O)Nc1cccc(Cl)c1 (stereo not given) | 18.6% |
| Nc1ccc2nc(SCC(=O)Nc3ccc(N4CCOCC4)c(Cl)c3)sc2c1 | 4.06% |
| Cc1cccc(NC(=O)CCC(=O)OCc2ccc(Br)cc2)c1 | -11.4% |
| Cc1nc2ccccc2n1CC(=O)N/N=C\C=C\c1ccccc1 | 3.06% |
| O=C(CCN1C(=O)c2ccccc2C1=O)Nc1ccc(-c2cn3ccsc3n2)cc1 | -5.3% |
| CC(C)(C)n1ncc2c(=O)n(CC(=O)Nc3ccc4c(c3)OCO4)cnc21 | 4.98% |
| O=C1NC(=Nc2ccccc2)/C(=C/c2ccco2)S1 | 14.3% |
| COC(=O)c1ccc(CSc2nnnn2-c2ccccc2)o1 | -0.29% |

| Compound | inhibition |
| --- | --- |
| O=C1c2ccccc2C(=O)N1CCCc1nc(-c2ccccn2)no1 | 1.57% |
| O=C(/C=C/c1ccccc1)N/C(=C/c1ccccc1)C(=O)N1CCOCC1 | -23% |
| C=CCOc1ccc(Br)cc1/C=N/O | -2.94% |
| CCCOc1ccc(Br)cc1CSC(=N)N | 39.9% |
| COC(=O)c1ccc(NC(=O)c2ccc(N(C)S(C)(=O)=O)cc2)cc1 | 1.77% |
| CC1CCCCN1CCNS(=O)(=O)c1ccc2c(c1)oc(=O)n2C (stereo not given) | -2.5% |
| O=C1NC2=C(CCc3ccccc32)C(c2ccc(Br)cc2)N1 (stereo not given) | -14.1% |
| Cc1ccccc1NC(=O)c1ccc(-n2cncn2)nc1 | 2.26% |
| CCc1nc2ccccc2c2nc3ccccc3n12 | -2.87% |
| CCOC(=O)CC(=O)CSc1nc2c(c(C)c1C#N)CCC2 | -1.08% |
| N/C(=N\c1nc2ccccc2o1)NC(=O)c1ccccc1F | -12.1% |
| Oc1ccc(/C=N/n2cnn(Cc3ccccc3Cl)c2=S)c(O)c1 | 3.42% |
| CC(=O)Nc1cc(N=Cc2ccc(O)cc2O)c(Cl)cc1Cl | 33.6% |
| CC1C(=O)NN=C1C(=O)N/N=C\c1ccc(O)cc1O (stereo not given) | -28.1% |
| O=C(N/N=C/c1ccc(O)cc1O)/C(=C/c1ccccc1)CCO | 7.5% |
| Oc1ccc(/C=N/NC2=NCCCCC2)c(O)c1 | 5.44% |
| Cc1ccc2nc(SCCCCOc3ccccc3)[nH]c2c1 | -12.1% |
| CCOC(=O)CN1C(=O)C(C)(C)Oc2ccc(C(=O)Nc3ccccc3OC)cc21 | -3.35% |
| O=C(Nc1cc(C(F)(F)F)ccc1N1CCOCC1)c1ccc(Br)o1 | -20.1% |
| COc1ccc(C)cc1NC(=O)C(Sc1nnc(-c2ccncc2)n1-c1ccc(Cl)cc1)c1ccccc1 (stereo not given) | -3.05% |
| Cc1ccc(N=Cc2sc(O)c3ccccc23)cc1 | -19.9% |
| O=C1CSC(=S)N1c1ccc(F)cc1 | 18.8% |
| CC(=O)Nc1nc(-c2ccc(Cl)cc2)nc(C)c1C(C)=O | -11.7% |

From PubChem BioAssay AID1981 (Southern Research Specialized Biocontainment Screening …, 2009)
